Data published in the supplement of paper PMC7366291.
Structures can show the parent of a compound that is named as a salt. ± gives the standard deviation of the averaged measurements.

test system: Danio rerio Tg(wt1b:EGFP) embryo, pronephros; experiment: pronephric angle neck segment to proximal convoluted tubule (mean of left and right), fold change vs DMSO control; higher = larger pronephric angle; details: 25 µM; exposure: 24-48 hpf
Summary of the method: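 Every feature is expressed as a fold change relative to the averaged DMSO-treated embryos of the same day. The exposure ran from 24 to 48 hpf at 28.5°C, with dechorionated Tg(wt1b:EGFP) zebrafish embryos in HEPES-buffered E3 containing 0.003% PTU, 0.5% DMSO and 25 μM compound. Dorsal pronephros images taken in agarose-filled 96-well plates were reduced to maximum projections, on which 16 reference points were set by hand in Fiji for a macro to compute distances and angles. Values more than 2 SD from the feature mean were not used.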

| SMILES | pronephric angle neck segment |
| --- | --- |
| C[N+](C)(C)CCCCCC[N+](C)(C)C [Hexamethonium dibromide dihydrate] | 0.997 ± 0.041 |
| NCCCC[C@H](N[C@@H](CCc1ccccc1)C(=O)O)C(=O)N1CCC[C@H]1C(=O)O [Lisinopril] | 1.02 ± 0.032 |
| CN(C)CC/C=C1/c2ccccc2COc2ccc(CC(=O)O)cc21 [Olopatadine hydrochloride] | 1.03 ± 0.025 |
| CC(C)NNC(=O)c1ccncc1 [Iproniazide phosphate] | 0.9788 ± 0.0054 |
| CC(C(=O)O)c1ccc(C(=O)c2ccccc2)s1 (stereo not drawn) [Tiaprofenic acid] | 1.03 ± 0.015 |
| O=c1oc2ccccc2c(O)c1Cc1c(O)c2ccccc2oc1=O [Dicumarol] | 1.14 ± 0.08 |
| COC(=O)CCc1ccc(OCC(O)CNC(C)C)cc1 (stereo not drawn) [Esmolol hydrochloride] | 0.986 ± 0.013 |
| Cc1cc(=O)n(-c2ccccc2)n1C [Antipyrine] | 1 ± 0.043 |
| CCCCC[C@H](O)/C=C/[C@H]1[C@H](O)CC(=O)[C@@H]1CCCCCCC(=O)O [Alprostadil] | 1.09 ± 0.047 |
| CCc1nn(CCCN2CCN(c3cccc(Cl)c3)CC2)c(=O)n1CCOc1ccccc1 [Nefazodone hydrochloride] | 0.989 ± 0.012 |
| CNS(=O)(=O)Cc1ccc2[nH]cc(CCN(C)C)c2c1 [Sumatriptan succinate] | 1 ± 0.04 |
| CC(=O)N[C@@H](CC(C)C)C(=O)O [N-Acetyl-L-leucine] | 0.993 ± 0.013 |
| Nc1nc(=O)c2nc(CNc3ccc(C(=O)N[C@@H](CCC(=O)O)C(=O)O)cc3)cnc2[nH]1 [Folic acid] | 1.04 ± 0.014 |
